Screen size: about 3,400 compounds; about 120 (3.5%) were called active. The rule behind the calls is not given here. These entries were drawn from the full list. A call without a number means that no potency is given here. Potency and affinity values are given separately.

These results are taken from PubChem BioAssay AID1053143 (Broad Institute, 2014).

A short description of this assay: viability loss in HepG2 hepatoma cells – cell-based, ATP luminescence, cherry-pick, activator set 2, cytotoxicity control, dose response (AID 1053143). The conditions noted are these: CellTiter-Glo ATP luminescence, 72 h; series mostly up to 26 µM. (In general: ATP-based viability assays read luminescence as a measure of living cells.)
With `Fc1cccc(CSc2ccc(-c3ccco3)nn2)c1`, the activity change, negative = cytotoxicity entry is “inactive”. Then `CC(SCc1ccccc1)C(=O)Nc1ccccc1` (centres undefined), with “inactive”; and `COc1c(OC(C)=O)ccc(/C=C/c2ccc3cccc(OC)c3n2)c1[N+](=O)[O-]`, with “inactive”; and `COc1cccc(/C=C/c2ccc3cccc(O)c3n2)c1OC`, with “inactive”. Then `COc1cccc(/C=C/c2ccccn2)c1O`, with “inactive”. Consider `CCOC(=O)c1cc(OCC)c2c(ccc3ccccc32)n1`, for which the activity change, negative = cytotoxicity entry was “inactive”. Consider `COc1ccc(-c2csc(NC(=O)CC(C)C)n2)cc1`, for which the activity change, negative = cytotoxicity result is “inactive”.

Regarding `COc1ccccc1N1CCN(/N=C\c2ccc(C)o2)CC1`, the activity change, negative = cytotoxicity result is “inactive”. On to `COc1ccc(CCNC2CC(=O)N(CCc3ccccc3)C2=O)cc1OC` (centres undefined), for which the activity change, negative = cytotoxicity entry was “inactive”. For the compound `COc1ccc(Nc2nc(N)nc(CSc3nccn3C)n2)cc1`, the activity change, negative = cytotoxicity entry is “inactive”. On to `COc1ccc2cc(-c3cccnc3)ncc2c1`, for which the activity change, negative = cytotoxicity result was “inactive”. Under `Clc1nc(Nc2ccccc2)nc(Nc2ccccc2)n1` stands “inactive”. Under `O=[N+]([O-])c1ccc(Nc2nccc(Cl)n2)cc1` stands “inactive”. Under `COc1ccc(NC(=O)Nc2cc(C)ccn2)cc1` stands “inactive”; under `COc1ccc(Nc2ccc3ccccc3c2)cc1`, “inactive”. For `O=C(c1ccc(Cl)c([N+](=O)[O-])c1)N(Cc1ccc(Cl)cc1)C1CCS(=O)(=O)C1` (centres undefined), the activity change, negative = cytotoxicity entry is “inactive”. Regarding `Cn1nnc(NC(=O)C(c2ccccc2)c2ccccc2)n1`, the activity change, negative = cytotoxicity result was “inactive”. Under `O=C(CNC(=O)c1ccccc1)OCC(=O)N1N=C(c2ccc(Cl)cc2)CC1c1ccco1` (centres undefined) stands “inactive”; under `C#CCNC(=O)/C=C/c1ccc(OC)cc1`, “inactive”. Under `Cc1nc2ccc(NC(=O)c3ccc(Cl)s3)cc2s1` stands “inactive”; under `C=CCOc1ccc2c(OC)c3ccoc3nc2c1OC`, “inactive”. For the compound `CCCC(=O)N(C)c1nnc(-c2ccc(OC)cc2)s1`, the activity change, negative = cytotoxicity result is “inactive”. Under `COc1ccc(C)cc1NC(=O)C1CCCN1S(=O)(=O)c1ccccc1F` (centres undefined) stands “inactive”. Regarding `Cn1cccc1C(=O)OCC(=O)c1cc2ccccc2o1`, the activity change, negative = cytotoxicity result is “inactive”. Under `COc1cc(Cl)ccc1OCc1cc(C(=O)N2C[C@@H]3CCC[C@H]2C3)no1` stands “inactive”; under `O=C(/C=C/c1ccco1)Nc1nc(-c2ccccc2)cs1`, “inactive”.

Consider `Nc1cc(-c2ccc(Cl)cc2)nn1-c1ccccc1`, for which the activity change, negative = cytotoxicity entry is “inactive”. Under `Cc1occc1C(=O)O/N=C(\N)c1ccc(Cl)cc1` stands “inactive”; under `O=C(Nc1nc(=O)c2ccccc2s1)c1ccccc1`, “inactive”; under `O=C(Nc1nc2ccccc2s1)c1ccc(F)cc1`, “inactive”.

As for `O=C(c1ccccc1)c1cnc(-c2ccc(Cl)cc2)s1`, the activity change, negative = cytotoxicity entry is “inactive”. Then `CCCC(=O)N/C(N)=N/c1nc2ccccc2o1`, with “inactive”; and `Nc1nc(Nc2ccccc2F)sc1C(=O)c1ccccc1`, with “inactive”.

Take `Cc1nc(Nc2ccccc2)sc1C(=O)c1ccccc1`: the activity change, negative = cytotoxicity result was “inactive”. On to `Cc1ccc(Nc2ncccc2C(N)=O)cc1[N+](=O)[O-]`, for which the activity change, negative = cytotoxicity result was “inactive”.

Turning to `CCOC(=O)c1ccc(N2Cc3ccccc3C2=NC(=O)c2ccncc2)cc1`, the activity change, negative = cytotoxicity entry was “inactive”. Then `Cc1ccc(Nc2nc3ccccc3o2)cc1F`, with “inactive”. Then `O=c1sc2ccccc2n1CCCOc1ccccc1`, with “inactive”; and `Cn1c(-c2ccc([N+](=O)[O-])cc2)nc2ccccc21`, with “inactive”. Then `Cc1ccc(OCCn2cnc3ccccc3c2=O)c([N+](=O)[O-])c1`, with “inactive”. As to `Fc1cccc(-c2ncc(-c3ccccc3)o2)c1`, the activity change, negative = cytotoxicity result was “inactive”. In the case of `Cc1cc2sc(NC(=O)c3ccco3)nc2cc1Cl`, the activity change, negative = cytotoxicity result is “inactive”.

`O=C(Nc1cc(-c2ccccc2)cs1)c1ccco1`: the activity change, negative = cytotoxicity result is “inactive”. Then `O=C(Nc1nc2ccc([N+](=O)[O-])cc2s1)c1ccco1`, with “inactive”; and `Cc1cc(NC(=O)c2ccccc2)sc1C`, with “inactive”; and `O=C(Nc1nc2c(ccc3ccccc32)s1)c1ccco1`, with “inactive”. Then `CCOC(=O)c1ccc2nc(NC(C)=O)sc2c1`, with “inactive”; and `CCOc1ccc(NC(=O)Cc2ccccc2)cc1`, with “inactive”; and `COC(=O)c1sc2nc3c(cc2c1N)CCCC3`, with “inactive”.

Take `CC(C)c1ccc(NC(=O)c2cccc(Br)c2)cc1`: the activity change, negative = cytotoxicity entry is “inactive”. Then `COc1cc(/C=N/NC(=O)CNC(=O)c2ccccc2)ccc1OC(=O)c1cccs1`, with “inactive”; and `O=C(Nc1nc2ccc(Cl)cc2s1)C1CC1`, with “inactive”; and `CCC1CCCCN1S(=O)(=O)c1ccc(NC(=O)C2CC(=O)N(C(C)(C)C)C2)cc1` (centres undefined), with “inactive”. Then `O=c1[nH]c2ccccc2nc1CCc1ccccc1`, with “inactive”.

With `COc1cc(OC)cc(C(=O)NCC(=O)Nc2ccc(C)c(Cl)c2)c1`, the activity change, negative = cytotoxicity result was “inactive”. Regarding `Cc1cc(N2CCCCC2)nc2ccc(NC(=O)CCC(=O)NCCC(C)C)cc12`, the activity change, negative = cytotoxicity entry was “inactive”. Then `CCn1ccc(C(=O)Nc2ccc(Cl)cn2)n1`, with “inactive”; and `c1ccc2c(c1)Cc1cc3ccccc3nc1-2`, with “inactive”. Turning to `O=C1c2ccccc2-c2nc3ccccc3cc21`, the activity change, negative = cytotoxicity entry is “inactive”. Under `CC(C)Sc1ccc(C(=O)Nc2ccc(F)cc2F)cn1` stands “inactive”; under `CCC(C)Sc1ccc(-c2nc3ccc(Cl)cn3c2NCc2ccccc2)cc1` (centres undefined), “inactive”. Then `CN(Cc1ccsc1)C(=O)CCc1nnc(CCCc2ccccc2)o1`, with “inactive”.

Consider `O=C(Nc1ccccn1)C(=O)Nc1ccccn1`, for which the activity change, negative = cytotoxicity entry is “inactive”. Under `Cc1n[nH]c(=O)nc1N/N=C/c1ccco1` stands “inactive”; under `Cc1nc(-c2ccc(NC(=O)c3ccccc3Br)cc2)cs1`, “inactive”; under `Cc1nc(-c2ccc(NC(=O)CC(C)C)cc2)cs1`, “inactive”.

On to `O=C(NC(=O)c1ccccc1)Nc1ccccc1O`, for which the activity change, negative = cytotoxicity entry is “inactive”. Turning to `O=C(Nc1ccccc1N1CCN(c2ccccc2)CC1)c1ccccc1`, the activity change, negative = cytotoxicity entry was “inactive”. With `CCCNC(=O)Nc1cccc(C(=O)OC)c1`, the activity change, negative = cytotoxicity result was “inactive”.

With `Nc1ccc2nc(-c3ccccc3)cnc2c1`, the activity change, negative = cytotoxicity result was “inactive”.

For the compound `c1ccc(-c2cnnc(-c3ccccn3)n2)cc1`, the activity change, negative = cytotoxicity result was “inactive”. Under `O=C(Nc1nccs1)c1cc2c(s1)-c1ccccc1OC2` stands “inactive”.

Consider `Cc1cc(O)c(NC(=O)c2cccc([N+](=O)[O-])c2)cc1C`, for which the activity change, negative = cytotoxicity entry was “inactive”. Then `COc1ccc(CCN2C(=NC(C)=O)SC3CS(=O)(=O)CC32)cc1OC` (centres undefined), with “inactive”. In the case of `Clc1ccccc1C=NNc1ccccn1`, the activity change, negative = cytotoxicity result is “inactive”. Under `COc1cccc(N/N=C/c2cccc(Br)c2O)c1` stands “inactive”; under `CCCCSc1nnc(-c2ccc(C)cc2)n1C`, “inactive”.

For the compound `Cc1ccc(/C=C/c2nc3ccccc3[nH]2)o1`, the activity change, negative = cytotoxicity result is “inactive”. Under `Clc1ccc(Cn2c(/C=C/c3ccco3)nc3ccccc32)cc1` stands “inactive”; under `COc1ccccc1C(=O)Nc1ccc2c(C)cc(=O)oc2c1`, “inactive”. For the compound `c1ccc2[nH]c(SCC3CCCCO3)nc2c1` (centres undefined), the activity change, negative = cytotoxicity entry is “inactive”. Then `Oc1ccc(-c2cnc3ccccc3n2)cc1`, with “inactive”; and `Cc1cc2ncc(-c3ccccc3)nc2cc1C`, with “inactive”. Then `Cn1c2nc3ccccc3c-2nc2ccccc21`, with “inactive”; and `CCCCOC(=O)Nc1ccc(C(=O)OC)cc1`, with “inactive”.

Consider `CC1CCc2nc3sc4c(c3c(N)c2C1)CCCC4` (centres undefined), for which the activity change, negative = cytotoxicity result is “inactive”. As to `O=C(Nc1nc(-c2nc3ccccc3s2)cs1)C1CC1`, the activity change, negative = cytotoxicity entry was “inactive”. Then `COc1ccc(-c2nc3ccccc3s2)cc1NC(C)=O`, with “inactive”. Under `Cc1nn2c(=O)cc(COC(=O)c3c(F)cccc3Cl)nc2s1` stands “inactive”; under `COc1ccc(/C=C/c2nnc(NC(C)=O)s2)cc1`, “inactive”.

With `COc1cccc(C(=O)Nc2nc(C)cs2)c1`, the activity change, negative = cytotoxicity result was “inactive”. Under `Cc1csc(NC(=O)c2ccc(C)s2)n1` stands “inactive”. For the compound `O=C(/C=C/c1cccs1)NCc1cccs1`, the activity change, negative = cytotoxicity entry was “inactive”. Then `O=C(Nc1ccc2c(c1)OCO2)c1ccccn1`, with “inactive”; and `O=C(O)c1ccc(-c2noc(-c3ccccc3Cl)n2)cc1`, with “inactive”; and `O=C(Nc1cccc(F)c1)Nc1ccc2c(c1)CCC2`, with “inactive”. Under `O=C(Nc1ccc(F)cc1)Nc1ccc2c(c1)CCC2` stands “inactive”; under `COc1cc(/C=C/C(=O)OCC(=O)NCCc2ccccc2)cc(OC)c1OC`, “inactive”; under `COc1cc(/C=C/C(=O)N2C(=O)c3cccc(N)c3C2=O)cc(OC)c1OC`, “inactive”. As for `Cc1cc(C(=O)COC(=O)c2ccc(O)cc2O)c(C)n1C(C)C`, the activity change, negative = cytotoxicity result was “inactive”. Under `c1ccc(-c2csc(N3CCOCC3)n2)cc1` stands “inactive”; under `Nc1nc(-c2ccc3c(c2)CCO3)cs1`, “inactive”; under `COc1cc(/C=N/Nc2ccc(Cl)c(C(=O)O)c2)ccc1OC(=O)c1cccs1`, “inactive”. Then `O=S(=O)(c1ccc(Cl)cc1)N1CCN(Cc2ccc(O)c3ncccc23)CC1`, with “inactive”; and `O=c1oc2ccccc2c2c1ncn2CCN1CCOCC1`, with “inactive”; and `O=C(c1ccc(N2CCOCC2)cc1)c1cccs1`, with “inactive”. Then `CCc1ccc(CNCCNC(=O)c2ccco2)cc1`, with “inactive”; and `O=c1c2ccccc2nnn1CSc1nnc2ccccn12`, with “inactive”. As for `CCC(C)(C)c1ccc2c(c1)C(=O)c1ccccc1C2=O`, the activity change, negative = cytotoxicity entry is “inactive”. Then `COCCNC(=O)c1ccc2c3n(nc2c1)-c1ccc(C)cc1CO3`, with “inactive”. Then `O=C(NCCO)c1ccc2c3n(nc2c1)-c1ccccc1CO3`, with “inactive”.

With `O=C(O)c1ccc2c3n(nc2c1)-c1ccc(Cl)cc1CO3`, the activity change, negative = cytotoxicity result is “inactive”. Then `O=C(c1ccc2c3n(nc2c1)-c1ccc(Cl)cc1CO3)N1CCOCC1`, with “inactive”; and `CCOC(=O)c1sc(=NC(=O)c2ccccc2Br)n(C)c1C`, with “inactive”. `COc1ccc(CCC(=O)Nc2nnc(C)s2)cc1`: the activity change, negative = cytotoxicity result was “inactive”. Under `CC(=O)Nc1ccc(-c2cc(N)n(-c3ccccc3)n2)cc1` stands “inactive”. Under `Cc1ccc(OC(=O)c2c(C)nn(-c3ccccc3)c2C)cc1` stands “inactive”. Then `Cc1ccc2cc(/C=C/C(=O)c3ccco3)c(Cl)nc2c1`, with “inactive”; and `CCOC(=O)N1N=C(CC)CC1(O)C(F)(F)F` (centres undefined), with “inactive”; and `COC(=O)c1ccc(-c2cc3onc(-c4ccccc4)c3c(=O)n2C)cc1`, with “inactive”. Consider `Cn1c(-c2ccc(F)c(F)c2)cc2onc(-c3ccccc3)c2c1=O`, for which the activity change, negative = cytotoxicity entry is “inactive”. `CC(C)C1COC(c2cccc3ccccc23)=N1` (centres undefined): the activity change, negative = cytotoxicity result was “inactive”. Under `CC(=O)c1ccc(NC(=O)c2ccn(C(=O)OCC(C)C)n2)cc1` stands “inactive”; under `CCOC(=O)c1csc(NC(=O)c2cccs2)n1`, “inactive”. Then `COc1ccc2cc(CCNC(=O)c3cccs3)c(=O)[nH]c2c1`, with “inactive”; and `Cc1csc(=NC(=O)c2ccccc2)n1C`, with “inactive”; and `CC(C)C(=O)Nc1ccc(NC(=O)c2cc3ccccc3o2)cc1`, with “inactive”. `COc1ccc2nc(NC3=NCCC3)sc2c1`: the activity change, negative = cytotoxicity result is “inactive”.

As for `CCOC(=O)c1cccc(NC(=O)c2ccc(F)cc2F)c1`, the activity change, negative = cytotoxicity entry was “inactive”.
